Measured values reported in the supplement of paper PMC6555819.

Assays:
Experiment in all cases: PBM binding z-score (relative to random genomic background probes); higher = stronger binding; sequences stand for … in GC…GCGATTGACAGCGTAGAATGAAGG
[1] = system: FXR:RXRa (NR concentration 270 nM, RXRa partner concentration 90 nM)
Method in brief: (§1)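 For binding z-scores, the reference was random background probes on custom Agilent 4×180K protein-binding microarrays. These arrays were incubated 1 h with ligand-free nuclear receptor dimers in PBS pH 7.4, 2% milk, 0.02% Triton X-100, 1 mM DTT, 0.2 mg/mL BSA and 0.4 mg/ml salmon testes DNA. Fluorescence was scanned after antibody detection of each partner (one per run) and regression-normalized.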

[2] = system: LXRa:RXRa (NR concentration 270 nM, RXRa partner concentration 90 nM)
Method in brief: as §1

[3] = system: LXRa homodimer (NR concentration 270 nM)
Method in brief: as §1

[4] = system: LXRb:RXRa (NR concentration 270 nM, RXRa partner concentration 90 nM)
Method in brief: as §1

[5] = system: LXRb homodimer (NR concentration 270 nM)
Method in brief: as §1

[6] = system: PPARa:RXRa (NR concentration 270 nM, RXRa partner concentration 90 nM)
Method in brief: as §1

[7] = system: PPARg:RXRa (NR concentration 180 nM, RXRa partner concentration 90 nM)
Method in brief: as §1

[8] = system: PPARg:RXRa 270nM:90nM, anti-RXR (NR concentration 270 nM, RXRa partner concentration 90 nM)
Method in brief: as §1

[9] = system: PPARg:RXRa 30nM:10nM, anti-RXR (NR concentration 30 nM, RXRa partner concentration 10 nM)
Method in brief: as §1

[10] = system: PPARg:RXRa 90nM:30nM, anti-RXR (NR concentration 90 nM, RXRa partner concentration 30 nM)
Method in brief: as §1

[11] = system: PPARg:RXRa DBDmut IVT, anti-RXR (DBD mutation: RXRa K156A/R161A, NR concentration 270 nM, RXRa partner concentration 90 nM)
Method in brief: as §1

[12] = system: PPARg:RXRa IVT, anti-PPARg (NR concentration 270 nM, RXRa partner concentration 90 nM)
Method in brief: as §1

[13] = system: PPARg DBDmut:RXRa IVT, anti-PPARg (DBD mutation: PPARg1 K132A/R137A, NR concentration 270 nM, RXRa partner concentration 90 nM)
Method in brief: as §1

[14] = system: PPARg DBDmut IVT, anti-PPARg (DBD mutation: PPARg1 K132A/R137A, NR concentration 270 nM)
Method in brief: as §1

[15] = system: PPARg homodimer (NR concentration 180 nM)
Method in brief: as §1

[16] = system: PXR homodimer (NR concentration 270 nM)
Method in brief: as §1

[17] = system: RARa:RXR (NR concentration 270 nM, RXRa partner concentration 90 nM)
Method in brief: as §1

[18] = system: RARa homodimer (NR concentration 270 nM)
Method in brief: as §1

[19] = system: RARb:RXRa (NR concentration 270 nM, RXRa partner concentration 90 nM)
Method in brief: as §1

[20] = system: PXR:RXRa (NR concentration 270 nM, RXRa partner concentration 90 nM)
Method in brief: as §1

| Sequence | PBM binding z-score [1] | PBM binding z-score [2] | PBM binding z-score [3] | PBM binding z-score [4] | PBM binding z-score [5] | PBM binding z-score [6] | PBM binding z-score [7] | PBM binding z-score [8] | PBM binding z-score [9] | PBM binding z-score [10] | PBM binding z-score [11] | PBM binding z-score [12] | PBM binding z-score [13] | PBM binding z-score [14] | PBM binding z-score [15] | PBM binding z-score [16] | PBM binding z-score [17] | PBM binding z-score [18] | PBM binding z-score [19] | PBM binding z-score [20] |
| --- | --- | --- | --- | --- | --- | --- | --- | --- | --- | --- | --- | --- | --- | --- | --- | --- | --- | --- | --- | --- |
| CCTAGTTGGTCAGGAGGTCACATACCGGATATGA | 3.32 | 3.13 | 1.66 | 3.16 | 0.594 | 3.7 | 3.11 | 3.14 | 1.32 | 2.95 | 1.64 | 3.39 | 0.476 | 0.388 | 2.7 | 1.16 | 3.9 | 2.01 | 3.37 | – |
| CGAACTAGGTCATAGGACAGTGAAAGGCGACGTA | 3.51 | 2.47 | 0.169 | 1.66 | -0.283 | 5.07 | 9.06 | 7.62 | 6.41 | 7.72 | 7.81 | 8.5 | – | 0.801 | 1.9 | -0.212 | 2.17 | 0.173 | 3.5 | 1.2 |
| GGAACGAGGGCATTCGAGTTGATAGCATGGCGAT | 1.35 | 1.46 | -0.481 | -0.0953 | -0.345 | 1.38 | 0.867 | 0.479 | -0.23 | -0.0469 | 2.91 | 2.18 | -0.045 | 0.402 | -0.267 | 1.45 | 0.423 | -0.292 | 1.73 | – |
| CCTACTGGGTCATTCAGAGGTCATTGATCATATG | 5.47 | 6.23 | 6.38 | 5.36 | 1.42 | 5.41 | 6.55 | 5.9 | 3.21 | 5.33 | 6.17 | 7.04 | 1.98 | 0.698 | 6.37 | 3.7 | – | 1.17 | 4.51 | – |
| CCTTACGGGTCACTCTAGGTTATAGCATCGGAGT | 5.09 | 7.69 | 1.83 | 5.58 | 0.329 | 4.68 | 3.33 | 3.69 | 1.3 | 2.76 | 3.21 | 3.69 | 0.202 | -0.339 | 1.82 | 0.568 | 3.43 | 0.346 | 3.68 | – |
| ATCGAAAGGTCGAAGGTGAGTCTACCCACCCGAA | 4.39 | 3.59 | -0.0971 | 2.87 | 0.861 | 4.78 | 4.36 | 5.19 | 2.51 | 4.21 | 0.133 | 2.34 | 0.449 | 0.43 | 1.56 | 0.264 | 4.57 | -0.143 | 3.74 | – |
| CGAACTAGGTCCAAGGACAGTGAAAGGCGACGTA | -0.44 | -0.748 | -0.421 | -0.931 | -1.24 | 0.459 | 1.53 | 2.19 | 0.583 | 1.69 | 0.968 | 1.2 | – | -0.593 | -0.32 | -0.337 | -0.0342 | -0.625 | 0.398 | -0.326 |
| ATATGTAGGTTAGGGTCATACAGAAAGTAGGGAA | 4.95 | 4.24 | 0.95 | 4.42 | 1.32 | 5.66 | 8.3 | 6.82 | 4.46 | 6.69 | 6.63 | 6.88 | – | 2.42 | 2.62 | 1.46 | 5.03 | 1.3 | 3.53 | 4.21 |
| AGTCAAAGTTCTTCTAGGTAACGTAAGATATGCT | 0.261 | -0.366 | 0.0883 | -0.0374 | 0.0414 | 0.304 | 0.844 | 1.16 | 0.354 | 0.549 | 0.515 | 1.89 | 0.999 | 1.12 | 0.188 | 0.42 | 0.106 | 0.636 | 0.948 | – |
| AGAATGAGGTTATACGTAGGTCAGGGAAGAAAGT | 3.33 | 4.18 | 1.07 | 3.2 | 0.0984 | 4.04 | 2.84 | 2.74 | 0.859 | 2.05 | 3.82 | 2.92 | 1.18 | 0.81 | 3.44 | 0.992 | 4.71 | 0.747 | 3.19 | – |
| ATATGTAGGTTAGCTGGCGTCATTCAGACTAGGC | -0.167 | 0.0704 | -0.277 | -0.239 | 0.141 | 1.69 | 2.61 | 2.43 | 0.729 | 1.81 | 6.56 | 5.58 | 1.28 | 0.35 | 0.334 | -0.283 | 0.227 | 0.262 | 0.462 | – |
| CGTCCAAGGTCAATGCGAGGTCAGTGAAAGCATT | 7.21 | 6.04 | 4.28 | 5.1 | 1.25 | 5.46 | 4.59 | 4.98 | 1.48 | 3.65 | 3.2 | 4.05 | 0.262 | -0.0151 | 6.13 | 4.68 | – | 1.33 | 5.4 | – |
| ATACCAAGGTCATCGTGAGGTCGTTGATACTAAC | 7.59 | 6.05 | 4.44 | 5.33 | 1.71 | 5.74 | 6.03 | 5.6 | 2.72 | 4.27 | 2.34 | 4.3 | 2.33 | 1.42 | 4.01 | 5.81 | 6 | 1.56 | 5.36 | – |
| CGAACTAGGTCACCAGGCCAGTGAAGAGGTTGGA | 4.08 | 2.41 | -0.125 | 1.44 | -0.76 | 5.2 | 8.64 | 7.15 | 4.02 | 6.44 | 8.23 | 8.8 | – | 0.89 | 2.25 | -0.53 | 2.73 | -0.334 | 4.22 | 1.18 |
| AATACAGGGTCACTTGGCCAGAGTAGGTACGAAT | 6.52 | 5.13 | 1.39 | 4.27 | 1.54 | 5.49 | 5.84 | 5.4 | 2.24 | 4.19 | 2.55 | 4.18 | 1.56 | 1.27 | 1.58 | 0.166 | 4.1 | 0.292 | 4.23 | – |
